From PubChem
Only a selection was taken, and hits are over-represented in it overall.
LmPK inhibitor = LmPK (Leishmania mexicana) enzyme inhibition; purified LmPK, Kinase-Glo ATP luminescence, 1 h; Potency, µM (top dose mostly 57.5 µM), for inactives: at the highest dose activity change, negative = inhibition, actives largely listed as inhibitors; 290,000 compounds, 0.37% hits; also: potency is read from the fitted curve at half-maximal effect; % is scaled to controls: 0 for no effect and ±100 for the full control effect
Target sequence (Q27686 whole entry, looked up): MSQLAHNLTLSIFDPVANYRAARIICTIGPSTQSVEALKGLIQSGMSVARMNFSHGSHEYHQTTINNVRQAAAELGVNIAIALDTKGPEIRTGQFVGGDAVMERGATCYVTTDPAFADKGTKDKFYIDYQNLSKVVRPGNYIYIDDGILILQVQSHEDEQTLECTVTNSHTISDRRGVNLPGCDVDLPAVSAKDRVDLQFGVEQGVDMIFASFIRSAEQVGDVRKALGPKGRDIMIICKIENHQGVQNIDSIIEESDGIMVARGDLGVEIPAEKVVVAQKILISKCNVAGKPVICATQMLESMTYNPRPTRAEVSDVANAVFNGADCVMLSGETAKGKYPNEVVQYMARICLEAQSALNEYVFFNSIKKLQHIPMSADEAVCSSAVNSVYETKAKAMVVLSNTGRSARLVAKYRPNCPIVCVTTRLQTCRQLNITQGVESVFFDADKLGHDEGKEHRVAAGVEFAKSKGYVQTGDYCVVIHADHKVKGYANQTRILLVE
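Screened at intermediate enzyme activity to detect both inhibitors and activators: LmPK at 0.1 nM, with a 0.5 nM enzyme column as activation reference. PEP 0.5 mM, ADP 0.1 mM; ATP detected by luminescence after 1 h.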
Tb PYK inh = blocks Trypanosoma brucei pyruvate kinase. Potency, µM (top dose mostly 76.8 µM), for the others: at the top dose activity, negative = inhibition, most hits filed as inhibitors. AID 624173. TbPYK enzyme, Kinase-Glo Plus ATP luminescence, 45 min. 410,000 compounds, 0.12% hits; also: potency is read from the fitted curve at half-maximal effect; % is scaled to controls: 0 for no effect and ±100 for the full control effect; nearly all actives have a fitted effect of over 50% in size
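Enzyme and substrate buffer are dispensed first and compound is pin-transferred. ADP at 130 uM final then starts the reaction, which runs 45 min at room temperature. Detection reagent is added for 10 min before luminescence is imaged.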
NS1 inh = influenza NS1 inhibition. Potency, µM (top dose mostly 46.1 µM), inactives show at the top dose activity, positive = more growth. 270,000 compounds, 0.4% hits. AID 2326; calls by dose curve; also: potency is read from the fitted curve at half-maximal effect; actives are rising curves; nearly all actives have a fitted effect of over 50% in size
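Compounds were scored for reversing the slow growth caused by influenza A NS1 in S. cerevisiae, measured by optical density at 600 nm. Assay medium contained 2% galactose at pH 6.0; NS1-free yeast of the same strain were the positive control.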
Cycloheximide cs = affects cycloheximide protein synthesis inhibition readout, counter-screen | cell reporter, cycloheximide protein synthesis inhibition counterscreen | max response, % | 300,000 compounds, 12% hits; in the data active = max response mostly above about 13%, no sharp cut-off; inactive = mostly below about 14%; also: read at 38.3 µM for the half of the compounds with a filed dose; 0% is about no effect
SARS PLpro yeast = SARS-CoV PLP inhibition in yeast. Potency, µM (highest dose often 32.9 µM), inactives show at the highest dose activity, positive = growth rescue, usual class: activators. S. cerevisiae expressing SARS-CoV PLpro, growth rescue. 330,000 compounds, 0.19% hits; calls by dose curve; also: potency is read from the fitted curve at half-maximal effect; 0% is about no effect; nearly all actives have a fitted effect of over 55% in size
Shiga toxin inh = Shiga toxin inhibition; Vero cells, Shiga toxin protein synthesis inhibition reporter; inhibition, % at 38.7 µM; 290,000 compounds, 9.2% hits; in the data active = inhibition mostly above about 28%, no sharp cut-off; inactive = mostly below about 43%; also: 0% is about no effect
Starred values were filed as active, the others as inactive; ? = inconclusive; . = no result given; + = active, no number; [ ] = another dose, or the depositor's remark. Unless noted, calls follow the shape of the dose curve; as a rule, active = well fitted curve in the direction sought with a large enough effect; inconclusive = small, poorly fitted or top-dose-only effect, or another doubt; inactive = no such curve, though single readings can be large; an effect the other way counts as inactive or inconclusive.

SMILES	LmPK inhibitor	Tb PYK inh	NS1 inh	Cycloheximide cs	SARS PLpro yeast	Shiga toxin inh
O=C(O)c1ccc(NC(=O)c2cc(S(=O)(=O)N3CCCCC3)c(Cl)cc2Cl)cc1	.	7.0%	.	.	.	.
COCCN(CC1CCCN(C2Cc3ccccc3C2)C1)C(=O)CSC (stereo not drawn)	8.5%	1.7%	-4.2%	2.5	-5.0%	6.4
Cc1c(Cl)cccc1NC(=O)Cn1c(=O)nc(-c2ccccc2)c2ccccc21	.	-4.8%	.	.	.	.
CN(c1ccccc1)c1ccc(/C=N/N2CCOCC2)cc1	-3.2%	-9.0%	-5.7%	84.2*	-15.1%	60.6*
Cc1cccc(NC(=O)NCC(c2ccc(F)cc2)N2CCN(C)CC2)c1 (stereo not drawn)	-2.9%	0.0%	-0.4%	19.4*	-2.3%	20.4
CCCCC1=NN(C(=O)c2cocc2C)C(O)(C(F)(F)F)C1 (stereo not drawn)	3.2%	0.2%	5.5%	20.4*	-21.0%	32.3*
CC(C)=NNc1nc(-c2ccccc2)cs1	2.4%	-5.3%	?	22.2*	-37.4%	65.9
CCn1c(/C=N/Nc2ccc(C(=O)O)cc2)nc2ccccc21	-7.4%	-11.1%	3.3%	-2.5	25.5%	-13.7
FC(F)(F)c1cnc(Oc2ccc(-c3nnco3)cc2)c(Cl)c1	5.5%	9.6%	-12.7%	4.0	13.1%	8.0
CC(C)N=c1scc(-c2cccs2)n1/N=C/c1ccc(O)c(O)c1O	-10.6%	-22.6%	-5.0%	16.4*	-75.3%	59.8*
O=C1OC(Nc2nc(-c3ccc(F)cc3)cs2)c2ccccc21 (stereo not drawn)	7.7%	-0.6%	0.1%	7.0	-0.1%	16.2
COc1ccc(C(=O)Cn2nnc(-c3cccs3)n2)cc1	2.6%	-9.0%	-15.0%	63.3*	-13.1%	90.7*
O=[N+]([O-])c1ccc(N/N=C/c2ccc[nH]2)cc1	-22.7%	-3.8%	?	84.4*	-68.0%	65.7*
COc1ccc(-c2csc(C(C)(O)c3ccncc3)n2)cc1OC (stereo not drawn)	.	-4.9%	.	.	.	.
Fc1cccc(/C=N/Nc2ccc3ccccc3n2)c1	-14.1%	2.6%	.	20.8*	1.8%	36.7
CCCCN(CCCC)C(=O)c1cc2c(=O)n3ccccc3nc2s1	.	4.2%	.	.	.	.
O=C(/C=C/c1c(F)cccc1Cl)Nc1ncccn1	-19.4%	-13.8%	-21.0%	56.8*	-36.5%	61.1*
CCOC(=O)C1(Cc2cccc(Cl)c2)CCCN(C(=O)c2cc(C)[nH]n2)C1 (stereo not drawn)	1.3%	-5.0%	15.8%	-2.8	11.4%	-11.8
COc1ccc(/C=C/C(=O)OCc2cccc([N+](=O)[O-])c2)cc1	4.3%	-3.0%	.	-4.4	-0.9%	-5.0
COc1ccccc1C(=O)NCCC(=O)N1CCCC(C)C1 (stereo not drawn)	-3.0%	-3.9%	-2.6%	-2.5	-1.8%	-11.0
O=C1CCCC2=C1C(c1ccc(O)c(O)c1)Nc1ccc3ncccc3c12 (stereo not drawn)	?	?	.	13.9	0.0%	33.3*
N#CC(=C(O)COC(=O)CCC1CCCCC1)c1nc2ccccc2[nH]1	.	1.6%	.	.	.	.
O=C(NCc1ccco1)c1cc2sccc2n1Cc1ccccc1	2.6%	0.9%	-72.1%	56.2*	-76.8%	36.1*
CC(=O)Nc1ccc(NC(=S)NC(=O)C2CC2)cc1	3.9%	-2.1%	8.4%	25.1*	2.6%	64.5*
Nc1nnc(SCc2ccc(F)cc2Cl)s1	0.7%	3.2%	-71.6%	30.7*	-14.4%	46.7*
SMILES	LmPK inhibitor	Tb PYK inh	NS1 inh	Cycloheximide cs	SARS PLpro yeast	Shiga toxin inh
CN(C)S(=O)(=O)N1CCc2ccc(NC(=O)c3ccccc3Cl)cc2C1	-0.9%	2.2%	-11.8%	11.5*	3.5%	14.0
CSCC(=O)N1CCc2ccc(NC(=O)c3ccccc3Cl)cc2C1	-0.6%	-8.2%	-11.1%	28.2*	-2.1%	.
O=S(=O)(Oc1ccc(Cl)cc1)c1cccc2cccnc12	5.8%	-2.2%	-37.0%	16.1*	-3.8%	35.4
Cc1ccc(S(=O)(=O)N(CCC(=O)NCc2ccc(S(N)(=O)=O)cc2)c2ccccc2)cc1	.	-3.9%	.	.	2.9%	.
NCCSC1CC(=O)N(c2ccc(Cl)c(Cl)c2)C1=O (stereo not drawn)	-1.5%	4.7%	19.2%	16.3*	-4.8%	36.0
CCN1CCc2c(sc(NC(=O)c3ccc(S(=O)(=O)N4CCCC(C)C4)cc3)c2C(=O)OC)C1 (stereo not drawn)	.	0.8%	.	.	.	.
Cc1ccc(C(=O)N(CCN2CCCCC2)CC2CCCN(C3CCCC3)C2)s1 (stereo not drawn)	0.2%	6.9%	-6.0%	32.9*	?	71.7*
CCNC(=S)N1CCN(c2nc(-c3ccc(F)cc3)cs2)CC1	0.5%	-5.9%	11.9%	9.7*	-5.0%	20.7
Cc1ccccc1Cn1c(=O)n(CCC(=O)NCc2ccco2)c(=O)c2sccc21	.	1.9%	.	.	.	.
O=C1CN(C(=O)COc2ccccc2F)c2ccccc2N1	-2.8%	-8.1%	12.8%	-5.6	7.8%	15.2
COc1ccc(/C(N)=N/OC(=O)c2ccco2)cc1	11.2µM*	-19.6%	2.4%	7.1	-4.3%	21.0
COc1ccc(Nc2nnc(SCC(=O)N3CCCC3)s2)cc1	15.4%	-21.8%	-4.8%	1.1	-1.4%	-3.2
Cc1[nH]c2ccccc2c1/C=C(\C#N)C(=O)NC1CC1	-4.3%	-0.8%	-8.1%	55.1*	1.5%	129.2*
CC(=O)Nc1ccc(Nc2nc(C)cc(C)n2)cc1	0.1%	-3.1%	-3.2%	-1.7	-5.9%	8.4
Cc1ccc2oc(C(=O)N3CCC(O)(c4ccccc4)CC3)c(C)c2c1	-1.7%	-0.7%	-22.2%	11.5*	-17.6%	17.9
CC1CCC(NC(=O)c2ccc3snnc3c2)CC1 (stereo not drawn)	0.0%	13.8%	-3.1%	40.8*	-5.9%	50.3*
CCOC(=O)Cc1c(C)c2ccc(N(CC)CC)cc2oc1=O	-4.4%	-0.5%	-9.1%	19.3*	4.6%	99.9*
CCCNC(=O)C1(CC2CC(c3ccccc3)=NO2)CCN(C(=O)c2cc(OCC)c(OCC)c(OCC)c2)CC1 (stereo not drawn)	.	0.0%	.	.	.	.
Cc1cnc(NC(=O)Cc2ccccc2Cl)s1	-1.5%	17.2%	-6.8%	0.3	-6.2%	17.1
COc1ccc(CCNC(=O)C/C(C)=N/NC(=O)c2ccc(N)cc2)cc1OC	-0.7%	-1.8%	-0.9%	12.1*	0.1%	26.8
O=C(NN=Cc1cc(=O)[nH]c(=O)[nH]1)c1ccncc1	.	4.8%	.	.	.	.
O=C(c1ccco1)N1CCCC(c2nc3c(nnn3Cc3ccc(Cl)cc3Cl)c(=O)[nH]2)C1 (stereo not drawn)	-4.1%	2.1%	10.5%	-5.3	-5.4%	-7.5
Cc1ccc(NS(=O)(=O)c2ccc(C(=O)NCc3ccc(S(N)(=O)=O)cc3)cc2)cc1	.	5.2%	.	.	1.3%	.
Cc1ccc(CNc2ccc3c(c2)ncn3C(C)C)cc1	-4.6%	-16.4%	5.0%	36.4*	1.0%	61.2*
O=C(NC(=S)NNC(=O)c1ccccc1O)c1ccccc1	1.8%	-4.7%	-48.5%	29.1	4.3%	55.4*
